Source: PubChem BioAssay
Active and inactive are the calls of the source.

Assays:
[1] = test system: Human papillomavirus type 1a protein E7 (residues 44-93); test: HPV1a E7 fragment binders on microarrays, primary screen, biochemical, small-molecule microarray, residues 44-93, 635 nm fluorescence (AID 1108); details: small-molecule microarray binding, fluorescence 635 nm; higher = more signal;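 note: E7 fragment applied at 1 µg/mL in TBST for 1 h at 4 C; score combines spot fluorescence with its signal to noise ratio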
[2] = modulators of HCV replicon luciferase signal, primary screen, HCV replication inhibitor project, Huh7 cells, luciferase reporter (AID 1109); details: 48 h, higher = more signal;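 note: huh7 hepatoma cells harbouring a luciferase neomycin HCV replicon reporter; luciferase luminescence as measure of HCV replicon replication; test concentration not given here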
[3] = target: Left-right determination factor 2 (Homo sapiens) (UniProt O00292); test: LEFTY2 binders on small-molecule microarrays, primary screen, biochemical, small-molecule microarray, 635 nm fluorescence scan (AID 1110); details: LEFTY2 binding, higher = more signal
[4] = target: Calmodulin-1 (Homo sapiens) (UniProt P0DP23); test: CALM1 binders on microarrays, EGTA buffer, profiling panel, biochemical, small-molecule microarray, Cy5-labelled CALM1 (AID 1111); details: Cy5-CALM1 binding fluorescence, higher = more signal;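 note: labelled calmodulin applied in Tris saline Tween buffer holding calcium plus EGTA and DTT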
[5] = target: Calmodulin-1 (Homo sapiens) (UniProt P0DP23); test: calcium-bound CALM1 binders on microarrays, profiling panel, artefact control for SMM control-protein annotation, biochemical, small-molecule microarray, Cy5-labelled CALM1, plus calcium (AID 1112); details: Cy5-CALM1 binding fluorescence, higher = more signal;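 note: score merges spot fluorescence with signal to noise from triplicate slides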
[6] = small-molecule microarray binders of probe aWnt5a, primary screen, biochemical, biotinylated probe, 635/667 nm fluorescence (AID 1113); details: higher = more signal;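 note: score merges 667 nm fluorescence intensity with signal-to-noise per printed feature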
[7] = small-molecule microarray binders of probe aShh, primary screen, biochemical, biotinylated probe, 635/667 nm fluorescence (AID 1114); details: higher = more signal;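 note: probe is biotin-labelled aShh protein from a stem cell growth factor screen; measures binding of labelled protein to compounds printed on the slide; score merges feature fluorescence at 667 nm with signal-to-noise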
[8] = small-molecule microarray binders of probe aNog, primary screen, biochemical, biotinylated probe, 635/667 nm fluorescence (AID 1115); details: higher = more signal;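 note: probe is biotinylated aNog protein used at 0.15 µg/mL for 1 h at 4 C; z-score combines 667 nm fluorescence of each spot with its signal to noise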
[9] = target: Torsin-1A-interacting protein 1 (Homo sapiens) (UniProt Q5JTV8); test: LAP1 binders from COS7 cell lysate, primary screen, small-molecule microarray, 635/667 nm fluorescence (AID 1116); details: COS7-hLAP1 lysate binding, 635 nm fluorescence, higher = more signal
[10] = target: Alpha-bungarotoxin (Bungarus multicinctus) (UniProt P60615); test: alpha-bungarotoxin binders on microarray, profiling panel, artefact control for SMM control protein annotation, biochemical, small-molecule microarray, Alexa647 label, 635/667 nm fluorescence (AID 1117); details: alpha-BTX-A647 binding fluorescence, higher = more signal
[11] = target: Albumin (Bos taurus) (UniProt P02769); test: bovine serum albumin binders on microarray, profiling panel, artefact control for SMM control protein annotation, biochemical, small-molecule microarray, Alexa647 label, 635/667 nm fluorescence (AID 1118); details: BSA-A647 binding, fluorescence 635 nm, higher = more signal;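 note: score merges 667 nm emission intensity and signal-to-noise per printed compound spot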
[12] = small-molecule microarray binders of probe aXIP, primary screen, biochemical, NeuroSMM set, 635/667 nm fluorescence (AID 1119); details: higher = more signal, called active from +8 up or from −8 down;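 note: probe is the protein aXip251-270 applied at 1 µg/mL to compound-printed slides; binding of probe to printed compounds measured as 667 nm fluorescence plus signal to noise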
[13] = small-molecule binders of probe aNOTCH3, primary screen, biochemical, small-molecule microarray, 635/667 nm fluorescence (AID 1120); details: higher = more signal;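 note: probe is a biotin-tagged antibody raised against NOTCH3 rather than NOTCH3 protein; score merges spot fluorescence near 667 nm with spot signal to noise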
[14] = small-molecule binders of probe aNOTCH2, primary screen, biochemical, small-molecule microarray, 635/667 nm fluorescence (AID 1121); details: higher = more signal;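 note: score merges feature fluorescence read at 667 nm with its signal to noise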
[15] = target: Carbonic anhydrase 2 (Homo sapiens) (UniProt P00918); test: CAII small-molecule binders, profiling panel, biochemical, small-molecule microarray, Alexa647-labelled CAII (AID 1122); details: CAII-A647 binding fluorescence, higher = more signal
[16] = COS7 lysate on small-molecule microarray, probe aHis, 635 nm (AID 1123); details: COS7 cell lysate, fluorescence, higher = more signal;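 note: z-score combines 667nm fluorescence intensity with signal-to-noise per printed compound spot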
[17] = compound binding in COS7 lysate, probe aLAP1, primary screen, cell lysate, small-molecule microarray (AID 1124); details: probe aLAP1, fluorescence, higher = more signal;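 note: lysate comes from COS7 cells expressing LAP1 and is applied at 0.3 µg/mL; score merges spot fluorescence near 667 nm with signal-to-noise over triplicate slides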
[18] = test system: Sam68 (KHDRBS1); test: Sam68 small-molecule binders, primary screen, biochemical, small-molecule microarray, 635 nm fluorescence (AID 1125); details: small-molecule microarray binding, higher = more signal;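 note: score merges 667 nm channel intensity with signal to noise over triplicate slides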
[19] = test system: Chordin-like protein 2 (CHRDL2); test: CHRDL2 small-molecule binders, primary screen, biochemical, small-molecule microarray, 635 nm fluorescence (AID 1126); details: small-molecule microarray binding, fluorescence 635 nm; higher = more signal;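 note: printed compound slides probed with Chrdl2 protein at 4 µg/mL for 1 h at 4 C; score merges 667 nm emission intensity with signal to noise over three replicate slides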
[20] = target: Concanavalin-A (Canavalia ensiformis) (UniProt P02866); test: ConA small-molecule binders, primary screen, artefact control for SMM control protein annotation, biochemical, small-molecule microarray, Alexa647 label, 635 nm (AID 1127); details: ConA-A647 binding fluorescence, higher = more signal;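 note: z combines 667 nm emission intensity with signal-to-noise across three replicate slides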
Chain of Concanavalin-A (Canavalia ensiformis) (P02866 whole entry, looked up): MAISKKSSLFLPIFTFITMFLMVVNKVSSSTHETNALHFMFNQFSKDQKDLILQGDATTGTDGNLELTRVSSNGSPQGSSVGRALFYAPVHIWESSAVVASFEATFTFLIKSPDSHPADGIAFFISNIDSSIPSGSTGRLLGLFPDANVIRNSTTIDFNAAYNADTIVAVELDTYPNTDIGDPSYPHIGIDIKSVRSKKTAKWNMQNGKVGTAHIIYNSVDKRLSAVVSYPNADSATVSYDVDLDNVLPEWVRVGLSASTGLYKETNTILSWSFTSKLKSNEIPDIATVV

Chain of Left-right determination factor 2 (Homo sapiens) (O00292 whole entry, looked up): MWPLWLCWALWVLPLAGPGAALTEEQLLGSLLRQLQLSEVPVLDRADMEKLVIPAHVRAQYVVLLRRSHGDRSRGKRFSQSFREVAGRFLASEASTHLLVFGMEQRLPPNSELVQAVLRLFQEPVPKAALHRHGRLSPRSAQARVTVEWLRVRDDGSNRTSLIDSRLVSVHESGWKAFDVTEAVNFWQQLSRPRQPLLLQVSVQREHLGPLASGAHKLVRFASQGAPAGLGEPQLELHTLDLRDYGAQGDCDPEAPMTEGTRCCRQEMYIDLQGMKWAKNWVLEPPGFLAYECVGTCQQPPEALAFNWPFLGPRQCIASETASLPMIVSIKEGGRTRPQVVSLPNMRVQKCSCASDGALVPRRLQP
Chain of Alpha-bungarotoxin (Bungarus multicinctus) (P60615 whole entry, looked up): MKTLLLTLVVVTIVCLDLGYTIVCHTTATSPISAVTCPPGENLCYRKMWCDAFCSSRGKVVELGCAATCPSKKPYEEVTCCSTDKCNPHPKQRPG
Chain of Albumin (Bos taurus) (P02769 whole entry, looked up): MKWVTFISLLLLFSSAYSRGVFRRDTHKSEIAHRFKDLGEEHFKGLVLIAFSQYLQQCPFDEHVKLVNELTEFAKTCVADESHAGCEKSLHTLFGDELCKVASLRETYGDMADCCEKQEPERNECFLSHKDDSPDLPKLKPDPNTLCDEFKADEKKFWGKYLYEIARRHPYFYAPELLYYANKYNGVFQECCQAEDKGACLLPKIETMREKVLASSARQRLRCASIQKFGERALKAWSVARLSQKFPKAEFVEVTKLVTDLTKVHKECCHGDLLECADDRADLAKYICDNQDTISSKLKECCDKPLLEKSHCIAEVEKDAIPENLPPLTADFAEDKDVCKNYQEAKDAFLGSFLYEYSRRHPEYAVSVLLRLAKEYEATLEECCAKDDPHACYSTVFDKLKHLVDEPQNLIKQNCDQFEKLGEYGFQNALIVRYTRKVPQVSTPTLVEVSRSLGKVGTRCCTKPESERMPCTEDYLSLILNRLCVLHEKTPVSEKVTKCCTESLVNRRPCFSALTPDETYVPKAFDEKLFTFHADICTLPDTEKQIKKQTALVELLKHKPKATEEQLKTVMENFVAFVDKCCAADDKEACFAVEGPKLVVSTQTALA
Chain of Torsin-1A-interacting protein 1 (Homo sapiens) (Q5JTV8 whole entry, looked up): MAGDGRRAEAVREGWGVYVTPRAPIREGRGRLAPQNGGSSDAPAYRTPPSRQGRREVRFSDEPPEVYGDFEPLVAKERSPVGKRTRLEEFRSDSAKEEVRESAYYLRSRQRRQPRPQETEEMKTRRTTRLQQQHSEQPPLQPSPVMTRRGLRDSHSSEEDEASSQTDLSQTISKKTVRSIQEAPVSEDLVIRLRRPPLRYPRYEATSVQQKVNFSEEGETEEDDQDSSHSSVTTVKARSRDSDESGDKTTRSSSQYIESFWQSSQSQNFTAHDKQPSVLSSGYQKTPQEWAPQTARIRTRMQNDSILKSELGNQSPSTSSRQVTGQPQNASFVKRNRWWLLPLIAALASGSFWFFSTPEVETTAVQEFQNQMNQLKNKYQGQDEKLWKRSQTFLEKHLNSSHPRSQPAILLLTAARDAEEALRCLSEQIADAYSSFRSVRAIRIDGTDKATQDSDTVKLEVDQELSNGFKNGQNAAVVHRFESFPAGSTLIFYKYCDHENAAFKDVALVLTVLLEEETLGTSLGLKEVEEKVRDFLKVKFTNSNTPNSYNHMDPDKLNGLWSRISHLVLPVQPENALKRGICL

O=C1C2C=CC(C(O)C=Cc3ccc([N+](=O)[O-])cc3)N(Nc3ccccc3)C2C(=O)N1c1ccccc1 (stereo not given)
composite z-score [1]: 1.36
z-score [2]: -0.486
composite z-score [3]: 0.0857
composite z-score [4]: 1.37
composite z-score [5]: -0.0507
composite z-score [6]: 0.0037
composite z-score [7]: -0.0866
composite z-score [8]: -0.397
composite z-score [9]: 0.568
composite z-score [10]: 0.742
composite z-score [11]: 0.859
composite Z-score [12]: 0.075 (inactive)
composite z-score [13]: 0.346
composite z-score [14]: 0.0167
composite z-score [15]: 0.713
composite z-score [16]: 2.05
composite z-score [17]: 0.276
composite z-score [18]: 1.24
composite z-score [19]: -0.0982
composite z-score [20]: 1.1

C=C(CCCC)C(=O)CC[C@H](OC(C)=O)c1ccc(OCCO)cc1
composite z-score [1]: -0.319
z-score [2]: -2.73
composite z-score [3]: -0.0558
composite z-score [4]: -0.0294
composite z-score [5]: -0.92
composite z-score [6]: -0.102
composite z-score [7]: -0.262
composite z-score [8]: 0.0989
composite z-score [9]: -0.346
composite z-score [10]: 0.657
composite z-score [11]: 0.551
composite Z-score [12]: 0.517 (inactive)
composite z-score [13]: -0.292
composite z-score [14]: -0.181
composite z-score [15]: -0.43
composite z-score [16]: -0.543
composite z-score [17]: -0.52
composite z-score [18]: -0.578
composite z-score [19]: -0.858
composite z-score [20]: 0.924

C=C/C=C/[C@@H]1C(=C)CN([C@@H](Cc2ccccc2)C(=O)OC)[C@H]1[C@@H](O)Cc1ccccc1
composite z-score [1]: 1.17
z-score [2]: -0.622
composite z-score [3]: 0.201
composite z-score [4]: 0.241
composite z-score [5]: -0.547
composite z-score [6]: -0.107
composite z-score [7]: -0.138
composite z-score [8]: 0.0924
composite z-score [9]: 0.309
composite z-score [10]: 0.325
composite z-score [11]: 0.0797
composite Z-score [12]: 0.3 (inactive)
composite z-score [13]: -0.0343
composite z-score [14]: -0.115
composite z-score [15]: 0.311
composite z-score [16]: 1.07
composite z-score [17]: 0.137
composite z-score [18]: 1.09
composite z-score [19]: 0.177
composite z-score [20]: 0.861

O=C1OCC=C[C@H]2OC34C=CCN(c5ccc6ccccc6c5)C(=O)[C@H]3N(CCCCCO)C(=O)[C@@H]4[C@@H]12 (stereo not given in full)
composite z-score [1]: 0.203
z-score [2]: -0.078
composite z-score [3]: -2.05
composite z-score [4]: -0.402
composite z-score [5]: 0.239
composite z-score [6]: -0.098
composite z-score [7]: 0.151
composite z-score [8]: 0.244
composite z-score [9]: 1.35
composite z-score [10]: -0.0602
composite z-score [11]: 0.712
composite Z-score [12]: -0.834 (inactive)
composite z-score [13]: -0.292
composite z-score [14]: -0.0176
composite z-score [15]: 0.309
composite z-score [16]: 1.25
composite z-score [17]: -0.148
composite z-score [18]: -0.702
composite z-score [19]: -1.27
composite z-score [20]: -0.388

CC1(C)C(=O)C(c2ccccc2)=C2CN3C(=O)N(CCc4ccccc4)C(=O)C3(Cc3ccc(F)cc3)C=C21 (stereo not given)
composite z-score [1]: 0.754
z-score [2]: -1.47
composite z-score [3]: -1.24
composite z-score [4]: 1.11
composite z-score [5]: 0.725
composite z-score [6]: 0.317
composite z-score [7]: 0.717
composite z-score [8]: 1.8
composite z-score [9]: 0.551
composite z-score [10]: 0.273
composite z-score [11]: 0.471
composite Z-score [12]: 0.0294 (inactive)
composite z-score [13]: 0.781
composite z-score [14]: 0.246
composite z-score [15]: 0.0225
composite z-score [16]: 1.39
composite z-score [17]: 0.155
composite z-score [18]: 0.222
composite z-score [19]: -1.21
composite z-score [20]: 0.477

CC(C)CCC[C@@H](C)[C@H]1CC[C@@]2(C)C3=C(CC[C@]12C)[C@@]1(C)CC[C@H](OC(=O)c2ccccc2)C(C)(C)C1CC3 (stereo not given in full)
composite z-score [1]: 0.359
z-score [2]: -0.313
composite z-score [3]: 0.593
composite z-score [4]: -0.0989
composite z-score [5]: -0.647
composite z-score [6]: -0.124
composite z-score [7]: -0.414
composite z-score [8]: -0.0252
composite z-score [9]: -0.251
composite z-score [10]: 0.261
composite z-score [11]: 0.181
composite Z-score [12]: 0.115 (inactive)
composite z-score [13]: -0.0074
composite z-score [14]: -0.181
composite z-score [15]: -0.103
composite z-score [16]: 0.275
composite z-score [17]: -0.0606
composite z-score [18]: 0.248
composite z-score [19]: 0.418
composite z-score [20]: 0.115

COCCCNC(=O)[C@@H]1c2ccccc2C(=O)N(C2Cc3ccccc3C2)[C@H]1c1ccc(CO)cc1
composite z-score [1]: 0.661
z-score [2]: -0.689
composite z-score [3]: 0.173
composite z-score [4]: -0.362
composite z-score [5]: -0.518
composite z-score [6]: -0.152
composite z-score [7]: -0.229
composite z-score [8]: -0.532
composite z-score [9]: 0.685
composite z-score [10]: -0.0047
composite z-score [11]: -0.423
composite Z-score [12]: 0.47 (inactive)
composite z-score [13]: -0.0584
composite z-score [14]: -0.0772
composite z-score [15]: 0.724
composite z-score [16]: 1.19
composite z-score [17]: 0.59
composite z-score [18]: 0.749
composite z-score [19]: 0.573
composite z-score [20]: 0.286

CCCNC(=O)[C@@]1(C)c2ccccc2C(=O)N(Cc2ccccc2)[C@H]1c1ccc(CO)cc1
composite z-score [1]: 0.391
z-score [2]: 0.398
composite z-score [3]: -0.626
composite z-score [4]: -0.0596
composite z-score [5]: 0.095
composite z-score [6]: -0.197
composite z-score [7]: -0.0421
composite z-score [8]: -0.378
composite z-score [9]: 0.78
composite z-score [10]: -0.612
composite z-score [11]: 0.0799
composite Z-score [12]: 2.55 (inactive)
composite z-score [13]: -0.128
composite z-score [14]: 0.0313
composite z-score [15]: 0.71
composite z-score [16]: 2.68
composite z-score [17]: 0.931
composite z-score [18]: 0.526
composite z-score [19]: -1.13
composite z-score [20]: 0.657

COCCOC(=O)N1C(=O)[C@@]2(c3cc(C#CCNC(N)=O)ccc31)[C@H](c1ccc(O)cc1)N1[C@H](c3ccccc3)[C@H](c3ccccc3)OC(=O)[C@H]1[C@@H]2C(N)=O
composite z-score [1]: -0.8
z-score [2]: -0.101
composite z-score [3]: -2.24
composite z-score [4]: -0.747
composite z-score [5]: 0.502
composite z-score [6]: -0.377
composite z-score [7]: -0.378
composite z-score [8]: -0.0585
composite z-score [9]: -0.448
composite z-score [10]: -2.27
composite z-score [11]: -0.864
composite Z-score [12]: -1.03 (inactive)
composite z-score [13]: -0.443
composite z-score [14]: -0.198
composite z-score [15]: -0.394
composite z-score [16]: -0.157
composite z-score [17]: -0.38
composite z-score [18]: -0.344
composite z-score [19]: -1.52
composite z-score [20]: -1.03

COC(=O)[C@@]1(Cc2ccc(OC)cc2)[C@H]2c3cc(C(=O)N4CCCC4)n(Cc4ccc(S(C)(=O)=O)cc4)c3C[C@H]2CN1C(=O)c1ccccc1
composite z-score [1]: 0.918
z-score [2]: -0.887
composite z-score [3]: -0.0914
composite z-score [4]: 2.06
composite z-score [5]: 0.955
composite z-score [6]: 0.108
composite z-score [7]: 0.883
composite z-score [8]: -0.121
composite z-score [9]: 1.05
composite z-score [10]: 0.448
composite z-score [11]: 1.03
composite Z-score [12]: 0.602 (inactive)
composite z-score [13]: 0.264
composite z-score [14]: 0.36
composite z-score [15]: 0.583
composite z-score [16]: 2.22
composite z-score [17]: -0.272
composite z-score [18]: 0.838
composite z-score [19]: -0.737
composite z-score [20]: 0.417

CCOC(=O)C1=C[C@@H](c2ccccc2)N(S(=O)(=O)c2ccc(C)cc2)[C@H]1c1ccccc1
composite z-score [1]: 0.0627
z-score [2]: 0.235
composite z-score [3]: -0.063
composite z-score [4]: 0.997
composite z-score [5]: 0.209
composite z-score [6]: -0.124
composite z-score [7]: -0.138
composite z-score [8]: 1.13
composite z-score [9]: -0.109
composite z-score [10]: 0.291
composite z-score [11]: 0.612
composite Z-score [12]: 0.185 (inactive)
composite z-score [13]: 0.0636
composite z-score [14]: -0.022
composite z-score [15]: 0.0593
composite z-score [16]: -0.136
composite z-score [17]: 0.326
composite z-score [18]: 0.582
composite z-score [19]: 0.512
composite z-score [20]: 0.759
